# An excerpt weighted towards active compounds, which were near 3.2% of everything screened.
# FAS TE block – FAS thioesterase domain inhibitors, primary screen, biochemical, fluorescence intensity, uHTS; 360,000 compounds, 0.67% hits; recombinant FAS-TE, OMFH fluorogenic substrate, fluorescence endpoint; AID 602261, 2012; inhibition, % at 15 µM;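 active = compounds whose normalised, plate-corrected inhibition of enzyme fluorescence in the single-dose primary screen is 50% or more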
# Target sequence (P49327 whole entry, looked up, the tested form may be a part): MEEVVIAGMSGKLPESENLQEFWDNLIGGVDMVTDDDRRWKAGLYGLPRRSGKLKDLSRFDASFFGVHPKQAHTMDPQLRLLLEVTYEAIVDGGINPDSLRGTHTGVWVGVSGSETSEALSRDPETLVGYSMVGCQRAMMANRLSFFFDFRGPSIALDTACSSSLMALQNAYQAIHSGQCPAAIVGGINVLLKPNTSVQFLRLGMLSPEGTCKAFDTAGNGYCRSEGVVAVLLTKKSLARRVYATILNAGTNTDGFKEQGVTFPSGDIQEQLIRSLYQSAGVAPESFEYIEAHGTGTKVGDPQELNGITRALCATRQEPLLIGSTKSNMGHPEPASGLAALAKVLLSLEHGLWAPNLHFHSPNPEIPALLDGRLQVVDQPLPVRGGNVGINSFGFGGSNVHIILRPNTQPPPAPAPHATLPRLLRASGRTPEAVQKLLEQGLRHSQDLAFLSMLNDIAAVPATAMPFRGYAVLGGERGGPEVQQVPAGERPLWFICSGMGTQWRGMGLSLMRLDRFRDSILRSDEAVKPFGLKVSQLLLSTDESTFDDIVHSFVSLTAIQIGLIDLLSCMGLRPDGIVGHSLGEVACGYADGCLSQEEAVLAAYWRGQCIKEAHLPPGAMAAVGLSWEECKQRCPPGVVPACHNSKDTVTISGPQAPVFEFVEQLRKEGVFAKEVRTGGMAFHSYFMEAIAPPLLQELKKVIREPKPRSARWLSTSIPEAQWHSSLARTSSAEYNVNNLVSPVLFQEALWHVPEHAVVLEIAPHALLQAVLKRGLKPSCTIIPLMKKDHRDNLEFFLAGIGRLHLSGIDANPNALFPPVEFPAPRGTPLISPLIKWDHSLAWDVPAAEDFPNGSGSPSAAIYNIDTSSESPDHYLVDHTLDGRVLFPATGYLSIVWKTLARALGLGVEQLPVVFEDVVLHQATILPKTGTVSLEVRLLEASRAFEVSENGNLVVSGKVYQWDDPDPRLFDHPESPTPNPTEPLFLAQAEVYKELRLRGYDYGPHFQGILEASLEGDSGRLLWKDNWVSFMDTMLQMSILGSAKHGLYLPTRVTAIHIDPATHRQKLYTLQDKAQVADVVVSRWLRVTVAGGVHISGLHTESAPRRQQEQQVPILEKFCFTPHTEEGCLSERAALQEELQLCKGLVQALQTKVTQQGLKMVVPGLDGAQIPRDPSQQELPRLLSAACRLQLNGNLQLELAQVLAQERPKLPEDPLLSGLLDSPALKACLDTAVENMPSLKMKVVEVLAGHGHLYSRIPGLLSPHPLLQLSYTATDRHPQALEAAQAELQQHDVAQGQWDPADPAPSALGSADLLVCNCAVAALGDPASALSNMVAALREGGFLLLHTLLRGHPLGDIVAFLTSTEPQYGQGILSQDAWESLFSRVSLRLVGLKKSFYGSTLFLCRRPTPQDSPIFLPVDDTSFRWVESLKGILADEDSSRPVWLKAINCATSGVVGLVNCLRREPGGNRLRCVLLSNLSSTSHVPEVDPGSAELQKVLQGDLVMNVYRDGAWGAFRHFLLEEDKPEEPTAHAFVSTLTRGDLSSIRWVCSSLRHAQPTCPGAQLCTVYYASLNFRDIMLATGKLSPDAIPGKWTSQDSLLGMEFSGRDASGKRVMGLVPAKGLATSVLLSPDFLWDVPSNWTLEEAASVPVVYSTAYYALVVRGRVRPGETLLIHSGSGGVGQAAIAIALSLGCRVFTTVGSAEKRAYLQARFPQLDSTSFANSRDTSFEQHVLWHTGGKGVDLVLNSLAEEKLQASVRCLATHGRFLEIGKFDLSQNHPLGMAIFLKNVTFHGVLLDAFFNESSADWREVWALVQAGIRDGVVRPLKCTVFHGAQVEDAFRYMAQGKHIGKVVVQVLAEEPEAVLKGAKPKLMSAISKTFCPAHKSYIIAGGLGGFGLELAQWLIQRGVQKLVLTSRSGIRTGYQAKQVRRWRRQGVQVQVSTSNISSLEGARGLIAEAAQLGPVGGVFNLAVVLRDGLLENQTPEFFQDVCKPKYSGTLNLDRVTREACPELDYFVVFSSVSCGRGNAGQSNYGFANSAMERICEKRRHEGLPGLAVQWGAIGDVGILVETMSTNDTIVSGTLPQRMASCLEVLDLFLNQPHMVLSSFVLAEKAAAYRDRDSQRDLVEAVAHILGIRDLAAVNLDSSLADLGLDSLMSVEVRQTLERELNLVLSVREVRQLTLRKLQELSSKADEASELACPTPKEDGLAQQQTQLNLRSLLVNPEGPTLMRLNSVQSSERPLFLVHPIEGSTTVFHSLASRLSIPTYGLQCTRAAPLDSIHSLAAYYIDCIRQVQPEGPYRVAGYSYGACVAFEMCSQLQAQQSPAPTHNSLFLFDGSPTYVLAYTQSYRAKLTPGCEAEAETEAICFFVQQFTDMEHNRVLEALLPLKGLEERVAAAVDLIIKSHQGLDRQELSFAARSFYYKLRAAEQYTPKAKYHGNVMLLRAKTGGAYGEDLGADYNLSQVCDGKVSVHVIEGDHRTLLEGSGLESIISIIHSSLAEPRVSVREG
# CRFBP-R2 agonist – agonists of CRF-BP/CRF-R2 complex, primary screen, cell-based, HEK293, calcium dye fluorescence, uHTS; CRF-binding protein / CRF receptor 2 complex (human); 350,000 compounds, 0.46% hits; calcium dye fluorescence (FLIPR); percent of saturating CRF peptide response; activation, % at 13.2 µM;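 active = activation of at least 50%, plus an integration ratio under a set limit after plate pattern correction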
# Cardio protect – cardioprotection against H2O2-induced cell death, primary screen, uHTS, H9c2 cells, ATPLite luminescence; 360,000 compounds, 0.63% hits; protection from H2O2 cell death, % at 20 µM; H9c2 cardiomyocytes, H2O2 injury protection, 2 h;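 active = compounds giving at least 50% protection of heart cells from peroxide-induced death in the single-dose screen, raw or plate-pattern-corrected value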
# CRFBP-R2 block – antagonists of CRF-BP/CRF-R2 complex, primary screen, cell-based, HEK293, calcium dye fluorescence, uHTS | CRF-induced calcium fluorescence | inhibition, % at 11.8 µM | 350,000 compounds, 0.59% hits;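 active = inhibition of the ligand-induced calcium signal above about 50% at the single tested concentration, limit read from the data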
# PfGluPho inh – PfG6PD enzyme inhibitors, primary screen, biochemical, fluorescence intensity, uHTS; AID 504690, 2011; inhibition, % at 20 µM; 350,000 compounds, 0.78% hits; PfGluPho enzyme, NADPH resazurin-diaphorase fluorescence;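 active = inhibition reaching at least a set limit at 20 µM in the primary screen, cut at about 59% in these data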
# aDG glyco act – activators of alpha-DG glycosylation, primary screen, uHTS, Pro5-aDG cells, AlphaScreen. activation, % at 10 µM. alpha-DG glycosylation AlphaScreen (IIH6); 0% Pro5, 100% B10-LARGE cell signal. 360,000 compounds, 0.22% hits;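 active = activation of at least 8% versus controls, or a plate z-score of at least 8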;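 also: Pro5 are CHO cells carrying HIG-tagged alpha-DG that lacks glycosylation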
# FAS-TE inh conf – FAS thioesterase domain inhibitors, confirmation, biochemical, fluorescence intensity, single concentration | 2,300 compounds, 45% hits | recombinant FAS-TE, OMFH fluorogenic substrate | inhibition, % at 15 µM | AID 624325, 2012 | shares compounds with FAS TE block;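 active = compounds inhibiting the enzyme by at least 50% at 15 µM in any one of the replicates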
# A number is an active result; 0 = inactive; - = no result given.
SMILES,FAS TE block,CRFBP-R2 agonist,Cardio protect,CRFBP-R2 block,PfGluPho inh,aDG glyco act,FAS-TE inh conf
COc1ccc(CC(=O)OCC(=O)NCc2ccc3c(c2)OCO3)cc1OC,0,0,0,0,0,0,-
CN1c2ccccc2C(C)(C)C12CC(c1cccc(S(=O)(=O)N3CCCC3)c1)=NO2 (stereo unspecified),74,0,0,0,0,0,0
C=C1CC(COc2ccc3c(C)c(Cl)c(=O)oc3c2)(c2ccccc2)OC1=O (stereo unspecified),53,0,0,0,0,0,46
CCCc1nnc(SCc2ccc(OC)cc2)n1N,0,0,0,0,0,0,-
NC(=O)[C@H]1CC2(CC(c3cccc(NC(=O)CC(c4ccccc4)c4ccccc4)c3)=NO2)CN1C(=O)c1ccccc1C(=O)c1ccccc1 (stereo partly specified),75.3,0,0,0,0,0,0
Cc1ccc(C)c(CN2C(=O)COc3ccccc32)c1,0,0,0,0,0,0,-
COc1cccc(N2CCc3c(C)nc4ccc(Cl)cc4c32)c1,0,0,0,0,0,0,-
COc1ccc(S(=O)(=O)N(C(=O)c2ccncc2)c2ccc3oc4c(c3c2)CCCC4)cc1,60,0,0,0,0,0,0
O=C1N[C@@H](Cc2ccccc2)C(=O)N2[C@H]1C[C@]1([C@]34C[C@H]5C(=O)N[C@@H](Cc6ccccc6)C(=O)N5[C@H]3N(S(=O)(=O)c3ccccc3)c3ccccc34)c3ccccc3N(S(=O)(=O)c3ccccc3)[C@H]21,77,0,0,0,0,0,0
CC1=CC(=C(C#N)C#N)c2ccccc2N1C,61.1,0,0,0,0,0,0
O[C@H]1C[C@H](c2ccccc2)N(CC2CCCCC2)C[C@@H]1n1cc(C2CC2)nn1,65,0,0,0,0,0,65
C=CCOc1ccc(CN(C)c2ccc(S(=O)(=O)N3CCN(C)CC3)cc2[N+](=O)[O-])cc1,0,0,0,0,0,0,-
CCN(C[C@H]1N[C@@](Cc2ccccc2)(C(=O)OC)[C@H]2C(=O)N(C)C(=O)[C@@H]12)C(=O)COC,0,0,0,0,0,0,-
O=C(c1ccc(=O)[nH]c1)N(c1ccccc1)C(CCc1ccccc1)c1nc2ccccc2[nH]1 (stereo unspecified),0,-,0,-,-,0,-
O=C(NCC(O)CN1CCOCC1)c1ccc([N+](=O)[O-])cc1 (stereo unspecified),0,0,0,0,0,0,-
CCN1Cc2c(/C=C/c3ccccc3)nc3ccc(OC)cc3c2N(c2cccc(Cl)c2)C1,77,0,0,0,0,0,85
CC(C)c1ccc(NC(=O)c2cc([N+](=O)[O-])ccc2N2CCOCC2)cc1,74,0,0,0,0,0,0
C[N+](C)(C)CCOP(=O)(O)OP(=O)([O-])OC[C@H]1O[C@@H](n2ccc(N)nc2=O)[C@H](O)[C@@H]1O,0,0,0,0,0,0,-
COc1ccc(-c2nn(-c3ccccc3)cc2/C=N/NC(=O)c2cccc(S(=O)(=O)Nc3ccccc3Cl)c2)cc1,58.7,0,0,0,0,0,0
CCSc1nc(N2CCOCC2)c2c(c1C#N)CC(C)(C)N(C)C2,0,0,0,0,0,0,-
Cc1sc(NC(=O)C2=COCCO2)nc1-c1ccc(F)cc1,0,0,0,0,0,0,-
COc1ccc(S(=O)(=O)Nc2ccc3c(c2)C(=O)N([C@H](C)CO)C[C@H](C)[C@@H](CN(C)C(=O)Nc2ccc(C(F)(F)F)cc2)OCCCC[C@H](C)O3)cc1,62.8,0,0,0,0,0,0
Cc1nc2scc(-c3ccc(Cl)cc3)c2c(=O)o1,70,0,0,0,0,0,65
Cc1ccccc1NC1=C(Cl)C(=O)OC1OC(=O)c1ccco1 (stereo unspecified),74,0,0,0,0,0,87
O=C(O)CSc1ncnc2nc[nH]c12,0,0,0,0,0,0,-
SMILES,FAS TE block,CRFBP-R2 agonist,Cardio protect,CRFBP-R2 block,PfGluPho inh,aDG glyco act,FAS-TE inh conf
O=C(Cn1ncc2c3ccccc3n(Cc3ccccc3)c2c1=O)NCCCN1CCCC1=O,0,0,0,0,0,0,-
COc1ccc(Oc2nc(-c3ccccn3)nc3ccccc23)cc1,0,0,0,0,0,0,-
Cc1csc2c(N3CCN(S(=O)(=O)c4ccc(Cl)cc4)CC3)ncnc12,0,0,0,0,0,0,-
COc1ccc(Cl)cc1NC(=O)CN(C)C(=O)c1ccc(-n2cncn2)cc1,0,0,0,0,0,0,-
O=C(N/N=C/c1ccccn1)c1cc([N+](=O)[O-])cc([N+](=O)[O-])c1,0,0,0,0,0,0,-
O=C(Nc1nnc(-c2ccco2)o1)c1ccc(Cl)cc1,0,0,0,0,0,0,-
O=C(O)c1ccccc1C(=O)NCc1cccnc1,0,0,0,0,0,0,-
COc1ccc(S(=O)(=O)N(C)C[C@@H]2OCCCC[C@@H](C)Oc3ccc(NS(=O)(=O)c4cccs4)cc3C(=O)N([C@H](C)CO)C[C@@H]2C)cc1,67.0,0,0,0,0,0,0
CCN(Cc1nc2cc(Cl)ccc2c(=O)[nH]1)C(=O)c1cccc(OCc2c(C)noc2C)c1,0,0,0,0,0,0,-
COc1cccc(C2C(C(=O)c3cccs3)=C(O)C(=O)N2CCN2CCOCC2)c1OC (stereo unspecified),0,0,0,0,0,0,-
O=c1cc2c(nn1Cc1cccc([N+](=O)[O-])c1)-c1ccccc1CC2,71,0,0,0,0,0,0
O=C(NNC(=S)NC1CCCCC1)c1sc2ccccc2c1Cl,0,0,0,0,0,0,-
O=c1c2cc3c(=O)n(-c4ccccc4O)c(=O)c3cc2c(=O)n1-c1ccccc1O,0,0,0,0,0,0,-
CC(C)(C)c1ccc(C(=O)N2CCC2(C)C(=O)Nc2cccc(C#N)c2)cc1 (stereo unspecified),64.8,-,0,-,-,0,65.7
OCC[C@@H]1C[C@H](O)[C@@H](O)[C@@]2(CCc3ccccc3O2)O1,0,0,0,0,0,0,-
CCOC(=O)C1=CC[C@H]2c3c(c4ccccc4n3C)C(=O)C1N2C,0,0,0,0,0,0,-
CCn1c(=O)c([N+](=O)[O-])c(N2CCN(Cc3ccc4c(c3)OCO4)CC2)c2ccccc21,88,0,0,0,0,0,81
